Measurements reported in PubChem BioAssay (EPA / NIEHS).
Activity calls are given as the source filed them. Rule for the calls: active = hit-call score of the fitted dose curve at least 0.9, where 1 is the maximum; inactive = score below 0.9.

test: CCTE_Shafer_MEA_acute_burst_percentage_mean: CCTE's Neural Acute Assay for Percentage of Spikes in a Burst, Shafer Lab (AID 2284017);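 for AC50: curve fitted for loss of signal so potency reflects decreased burst percentage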
Procedure: CCTE_Shafer_MEA_acute assay is conducted using Axion Biosystems 48 well microelectrode array (MEA) plates and Maestro recording system. Each well of the MEA plate contains a grid of 16 microelectrodes embedded in the culture surface. Electrically active cells, such as neurons, can be cultured over the electrodes, and electrical activity in these cells can be recorded extracellularly. The spontaneous firing of neurons is captured from each electrode on a microsecond timescale providing both temporally and spatially precise data. […] The CCTE_Shafer_MEA_acute assay uses primary cultures of rat cortical neurons. As these cultures mature over time, neural networks develop functional activity and form cohesive networks in which electrical activity can be highly coordinated. Baseline 40-minute recordings are made on days post-plating 13 or 15, followed by a secondary 40-minute recording after chemical exposure.CCTE_Shafer_MEA_acute_burst_percentage_mean is a component of the CCTE_Shafer_MEA_acute assay. It measures the percentage of spikes (action potential firing) in a single-electrode burst (temporally-clustered groups of spikes) as the number of spikes in bursts divided by the total number of spikes during a recording in a microelectrode array (MEA) using Axion Biosystems Maestro 768 channel amplifier with the AxIS adaptive spike detector. The average of the burst percentages across electrodes is calculated to report a well-level value. The recordings before and after chemical treatment are used to calculate a percent change in the mean burst percentage in each well.Data from the assay component CCTE_Shafer_MEA_acute_burst_percentage_mean was analyzed into 1 assay endpoint. This assay endpoint, CCTE_Shafer_MEA_acute_burst_percentage_mean, was analyzed in the negative analysis fitting direction relative to DMSO as the negative control and baseline of activity. Using a type of functional reporter, gain or loss-of-signal activity can be used to understand electrical activity.
Spontaneous activity in the cortical cultures was recorded using an Axion Biosystems Maestro 768 channel amplifier and Axion Integrated Studios (AxIS) v1.8 (or later) software. The amplifier recorded from all channels simultaneously (gain = 1200 x; sampling rate = 12.5 kHz/channel): raw signals were filtered with a Butterworth band-pass filter (300-5000 Hz), which filters out slower local field potentials leaving only fast potentials, i.e., "spikes", arising from extracellular currents associated with action potentials (Pine 2006; Wheeler and Nam 2011). On-line spike detection of filtered signals was conducted with the AxIS adaptive spike detector, using a threshold of 8x the root mean squared (rms) noise on each channel. Any electrodes with rms noise levels greater than 5 uV were grounded (e.g., no data were recorded). Once grounded, an electrode was grounded for the duration of the experiment. All recordings were conducted at 37 C. Wells were deemed usable if on the day of the exposure >/= 10 electrodes were active (defined as >/= 5 spikes/min). On DIV 13 or 15, a minimum of three wells from one cortical culture preparation were treated with each compound (0.03-40 uM). Prior to recording baseline activity, each mwMEA plate was placed in the Maestro at 37 C and allowed to sit for 20 min while firing rates stabilized. Baseline activity (40 min) was recorded before the addition of each compound. An additional 40 min of spontaneous activity was recorded in the presence of each compound. Changes in network parameters relative to baseline were assessed following compound treatment.

| Compound | outcome | AC50 |
| --- | --- | --- |
| OCC(CO)n1cnc(-c2ccc(F)cc2)c1-c1ccnc(Oc2ccccc2)n1 | inactive |  |
| COc1ccc(OC(F)(F)F)cc1CN[C@H]1CCCN[C@H]1c1ccccc1 |  | 4.59 µM (active) |
| CCCCC(CC)COP(=O)(OCC(CC)CCCC)OCC(CC)CCCC (stereo not drawn) | inactive |  |
| C/C=C/c1ccc(OC)cc1 | inactive |  |
| NC(=Nc1ccccc1)Nc1ccccc1 |  | 29.5 µM (active) |
| Cc1cc(Cc2ccc(N)c(C)c2)ccc1N |  | 30 µM (active) |
| CN(C)C(=O)NC1(c2ccccc2)CCN(CCC[C@]2(c3ccc(Cl)c(Cl)c3)CCCN(C(=O)c3ccccc3)C2)CC1 |  | 7.4 µM (active) |
| O=C(N[C@@H](c1ccccc1)[C@@H]1CCCCN1)c1cccc(C(F)(F)F)c1Cl |  | 5 µM (active) |
| CN(C)C(=O)NC1(c2ccccc2)CCN(CC[C@@]2(c3ccc(F)c(F)c3)CN(C(=O)c3ccccc3)CCO2)CC1 | inactive |  |
| Oc1ccc(O)cc1 | inactive |  |
| CSc1ccc(Oc2ccc(S(N)(=O)=O)cc2CN(C)C)cc1C |  | 31.8 µM (active) |
| CC1=C(C)S(=O)(=O)CCS1(=O)=O | inactive |  |
| COC(=O)[C@H]1[C@H]2C[C@@H]3c4[nH]c5cc(OC)ccc5c4CCN3C[C@H]2C[C@@H](OC(=O)c2cc(OC)c(OC)c(OC)c2)[C@@H]1OC |  | 34.3 µM (active) |
| O=C(O)CN(CC(=O)O)CC(=O)O | inactive |  |
| CC(C)NCC(O)c1ccc(O)c(O)c1 (stereo not drawn) | inactive |  |
| Cc1ccc(C(C)(C)C)c(O)c1 |  | 29.9 µM (active) |
| Cc1ccc(-c2cc(C(F)(F)F)nn2-c2ccc(S(N)(=O)=O)cc2)cc1 |  | 20 µM (active) |
| O=C1OC(c2ccc(O)cc2)(c2ccc(O)cc2)c2ccccc21 |  | 24.6 µM (active) |
| Nc1nc(=S)c2[nH]cnc2[nH]1 |  | 5.71 µM (active) |
| CC(N)=O | inactive |  |
| c1ccc2occc2c1 | inactive |  |
| Cc1cc(SC2=C(O)C[C@@](CCc3ccc(N)cc3)(C(C)C)OC2=O)c(C(C)(C)C)cc1CO | inactive |  |
| Cc1c(C)c2c(c(C)c1O)CCC(C)(COc1ccc(CC3SC(=O)NC3=O)cc1)O2 (stereo not drawn) |  | 32.9 µM (active) |
| CCCC(=O)O | inactive |  |
| CCN(CC)CCOc1ccc(C(=C(Cl)c2ccccc2)c2ccccc2)cc1 |  | 20 µM (active) |
| CC(C)COC(=O)CCCCC(=O)OCC(C)C | inactive |  |
| CN(C)CCCN1c2ccccc2Sc2ccc(Cl)cc21 |  | 33.2 µM (active) |
| CCc1cc(C2=C(C(=O)O)N(c3ccccc3C(F)(F)F)S(=O)(=O)c3ccccc32)cc2c1OCO2 | inactive |  |
